# Compound activity (PubChem)
# In the library only some 19% were active in any assay of this set; here they are far more common.
# DT40 TDP1 CPT: growth inhibition of DT40 Tdp1-/-;hTDP1 cells with camptothecin (screen for TDP1 inhibitors); chicken DT40 Tdp1-/-;hTDP1 cells + 20 nM CPT, ATP luminescence, 48 h; Potency, µM (top dose mostly 46.2 µM), for inactives: top-dose activity change, negative = growth inhibition, usual class: inhibitors; 420,000 compounds, 12% hits; note: potency is the fitted concentration of half-maximal effect; nearly all actives have a fitted effect of over 55% in size
#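 Cell growth measured by CellTiter-Glo luminescence after a minimum 48 h, 37 C compound exposure with 20 nM CPT in Tdp1-knockout DT40 cells stably expressing hTDP1, seeded 400/well; qHTS titration format.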
# IL1B secr inh: blocks inflammasome-driven IL-1 beta release | 360,000 compounds, 4.7% hits | activity change, % at 57.5 µM | THP-1 LPS/ATP IL-1B secretion, AlphaLISA, 16 h; active compounds read low; in the data active = activity change below about -50%; inconclusive = mostly about -30% to -49%
#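 THP-1 cells pretreated 1 hr with compounds (up to 57.5 uM final), then stimulated with LPS (250 ng/mL final) plus ATP (1.25 mM final); secreted IL-1B measured by AlphaLISA after 16 hr, decreased signal indicating inhibition.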
# uPA surface inh: inhibitors of cell surface uPA generation; cell surface uPA generation assay, qHTS; Potency, µM (series often up to 38.3 µM), for inactives: at the top dose activity change, negative = inhibition, most hits filed as inhibitors; 330,000 compounds, 0.31% hits; active = well fitted inhibition curve with a large enough effect; inconclusive = small, poorly fitted or top-dose-only effect; inactive = no such curve, though single readings can be large or run the other way; tested in mouse RAW 264.7 cells; note: potency is the fitted concentration of half-maximal effect; nearly all actives have a fitted effect of over 55% in size
# HT1080NT lethal: kills 2HG-producing HT-1080-NT fibrosarcoma cells; HT-1080-NT fibrosarcoma viability, CellTiter-Glo ATP luminescence, 48 h; Potency, µM (top dose mostly 46.1 µM), inactives show at the highest dose activity, negative = less viability, usual class: cytotoxic; 360,000 compounds, 1.6% hits; AID 686970;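 note: NT is the 2HG producing partner of a matched IDH1 knockdown line; potency is the fitted concentration of half-maximal effect; 0% = DMSO-treated cells and -100% = media-only wells without cells; nearly all actives have a fitted effect of over 55% in size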
#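 750 cells/well, RPMI + 5% FBS; 2 h settle, compound pin-transfer, 48 h at 37 degrees C. CellTiter-Glo 10 min RT, luminescence. Normalized to DMSO and media-only wells.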
# DT40 TDP1 no CPT: qHTS for Inhibitors of human tyrosyl-DNA phosphodiesterase 1 (TDP1): qHTS in cells in absence of CPT. DT40 Tdp1-/- hTDP1 cells, no CPT, ATP luminescence, 48 h. Potency, µM (doses to about 46.2 µM), for inactives: at the highest dose activity change, negative = growth inhibition, actives largely listed as inhibitors. 420,000 compounds, 15% hits. AID 686978, 2013; note: potency is the fitted concentration of half-maximal effect; nearly all actives have a fitted effect of over 55% in size
#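 Luminescent ATP content (CellTiter-Glo) served as the growth readout. Knockout chicken DT40 cells expressing human TDP1 were exposed to compounds without camptothecin for a minimum 48 hr at 37 °C.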
# HT1080 IDH1KD tx: toxicity to HT-1080 IDH1 knockdown cells (counter line); HT-1080 IDH1 knockdown viability, ATP luminescence, 48 h; Potency, µM (doses to about 46.1 µM), for inactives: at the top dose activity, negative = toxicity, actives largely listed as cytotoxic; 360,000 compounds, 2% hits;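 note: potency is the fitted concentration of half-maximal effect; 0% = DMSO wells and -100% = cell-free medium wells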
#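 Knockdown cells (IDH1KD HT-1080) received compounds 2 h after plating at 750 cells/well and were kept 48 h at 37 °C in 5% FBS RPMI. A CellTiter-Glo luminescence read gave % activity for curve fitting.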
# Active calls of the source: *; i = inactive; ? = inconclusive; . = not tested or not shown; [ ] = dose if it differs, or a comment. Unless noted, calls come from the whole dose curve; as a rule, active = well fitted curve in the direction sought with a large enough effect; inconclusive = small, poorly fitted or top-dose-only effect, or another doubt; inactive = no such curve, though single readings can be large; an effect the other way counts as inactive or inconclusive. Unless noted, % is set by controls: 0 for no effect and ±100 for the full control effect.
SMILES,DT40 TDP1 CPT,IL1B secr inh,uPA surface inh,HT1080NT lethal,DT40 TDP1 no CPT,HT1080 IDH1KD tx
C=CC[n+]1c(-c2ccc(C)cc2)csc1Nc1ccc(NC(C)=O)cc1,?,-21,7.1µM*,-17%,?,?
O=C(CC1C(=O)NCCN1Cc1ccc(-c2ccccc2)cc1)NCC1CC1 (stereo not given),-4%,-54*,2%,-4%,?,-8%
O=C(O)C(Oc1ccc2ccccc2c1)c1ccccc1 (stereo not given),1%,5,3%,0%,-21%,-1%
CCC[N+]1(CC#CC(O)(c2ccccc2)C2CCCCC2)CCCCC1 (stereo not given),-27%,-14,3%,7%,?,10%
Cc1cccc(N2CCN(C(=S)c3ccc4c(c3)OCO4)CC2)c1,6.5µM*,4,?,0%,5.8µM*,?
COc1ccc(CN2CCC(CO)(Cc3cccc(C(F)(F)F)c3)CC2)cc1Cn1cccn1,?,-75*,-23%,3%,18µM*,-1%
OC1(c2ccc(Cl)cc2)CCN(Cc2cn[nH]c2-c2ccc(F)cc2)CC1,13µM*,?,-1%,21µM*,4.1µM*,?
O=C(COC(=O)c1ccc(Br)o1)Nc1ccc(N2CCOCC2)cc1,-8%,-23,?,9%,0%,13%
O=C1CC(c2ccc(Cl)cc2)N=C(NC(=O)c2ccccc2)N1 (stereo not given),-22%,.,.,.,-16%,.
c1ccc(-c2cc(-c3ccccc3)n3ncnc3n2)cc1,?,-11,-3%,1%,29µM*,-2%
Cn1c(C(=O)N2CCCC(C(=O)O)C2)cc2sccc21 (stereo not given),0%,13,-1%,16%,1%,19%
CCOC(=O)c1c(NC(=O)CSc2nc3ccccc3[nH]2)sc2c1CC(C)(C)NC2(C)C,?,-51*,?,-2%,?,5%
COCC(=O)OCC(=O)N1N=C(c2ccc(Cl)cc2)CC1c1ccco1 (stereo not given),-25%,-8,0%,-7%,-29%,-3%
CCCCN(C(=O)CC1CCCC1)c1c(N)n(Cc2ccccc2)c(=O)[nH]c1=O,-10%,0,.,-5%,-15%,-1%
Cc1ccccc1-n1nc(C(=O)c2cccs2)cc(-c2nc3ccccc3[nH]2)c1=N,12µM*,14,0%,-7%,7.3µM*,-16%
O=S(=O)(NCCc1csc(-c2ccc(C(F)(F)F)cc2)n1)c1ccc2c(c1)OCCO2,18µM*,24,9%,-4%,15µM*,-2%
CCc1ccccc1NC(=O)CN1CCN(C(=O)CCC(=O)N2CCC(c3ccccc3)=N2)CC1,15µM*,-7,-4%,-2%,26µM*,-1%
Cc1ccc(CNc2nc3ccccc3c3nc(-c4cccc(C)c4)nn23)cc1,2%,.,.,.,-24%,.
CCc1ncc(CN2CCC(C(=O)Nc3cccc(-c4cscn4)c3)CC2)cn1,?,-3,2%,1%,?,-2%
O=C(NCCOc1ccccc1)c1ccc2c(c1)S(=O)(=O)c1cc(Cl)ccc1C2=O,?,-1,18%,-3%,?,0%
COc1ccc(CNc2nc3ccccc3n2Cc2ccccc2)cc1OC,?,?,-2%,0%,18µM*,-26%
O=C(Nc1cc(-c2nc3cc(Cl)ccc3o2)ccc1Cl)c1cc([N+](=O)[O-])ccc1N1CCOCC1,5%,.,.,.,-8%,.
CCOc1ccc(S(=O)(=O)N2CCCCC2)cc1NC(=O)CN1C(=O)NC(C)(c2ccc(C)cc2)C1=O (stereo not given),23µM*,-16,-8%,-7%,16µM*,-28%
COc1ccc(S(=O)(=O)N2CCCCCC2)cc1C(=O)N(C)CC(=O)Nc1ccccc1Cl,?,-12,7%,-2%,21µM*,3%
CCCCNS(=O)(=O)c1ccc(NC(=O)C(Sc2ccccc2)c2ccccc2)cc1 (stereo not given),?,?,-9%,?,?,?
SMILES,DT40 TDP1 CPT,IL1B secr inh,uPA surface inh,HT1080NT lethal,DT40 TDP1 no CPT,HT1080 IDH1KD tx
Cc1ccc(NC(=O)c2ccncc2)cc1[N+](=O)[O-],-4%,-2,-3%,3%,-28%,17%
CCn1c(NCc2ccc(OC)cc2)nc2ccccc21,-14%,-18,-3%,0%,?,-2%
COc1ccc(Nc2c3c(nc4ccc(NC(=O)/C=C/c5cc(OC)c(OC)c(OC)c5)cc24)CCCC3)cc1OC,1µM*,.,.,.,1.8µM*,.
COc1ccccc1N(CC(=O)N/N=C/c1c(O)ccc2ccccc12)S(C)(=O)=O,5.2µM*,-7,-7%,?,5.8µM*,?
CCn1c(C(=O)N2CCCC(C(=O)N3CCN(c4ccccc4)CC3)C2)cc2sccc21 (stereo not given),?,.,.,.,23µM*,.
CCOC(=O)c1c(NC(=S)NC(=O)c2ccc(Cn3cc(Cl)cn3)o2)sc2c1CCC(C)C2 (stereo not given),13µM*,6,14%,2%,8.2µM*,-4%
CC(C)CN(C(=O)c1ccc(C(F)(F)F)cc1)c1c(N)n(CC(C)C)c(=O)[nH]c1=O,4%,21,5%,-8%,-3%,-6%
O=S(=O)(c1ccc(Br)c2nsnc12)N1CCOCC1,-19%,-54*,5%,8%,-19%,3%
COc1ccccc1NC(=O)Nc1nnc(C(C)C)s1,-4%,11,0%,2%,-19%,4%
CSc1ccccc1C(=O)N1CCC2(CC1)CC(=O)c1ccccc1O2,?,-2,-1%,4%,?,11%
CCOc1cccc(NC(=O)C2CC(=O)N(C)C(=Nc3ccccc3)S2)c1 (stereo not given),-27%,-15,0%,?,?,?
CCc1nc2c(OCc3cccc(Cl)c3)cccn2c1N(C)C(=O)C(C)C,16µM*,22,.,-21%,18µM*,-15%
C=C(c1ccc2ccccc2n1)c1cccs1,11µM*,.,.,.,14µM*,.
Cc1cccc(Cn2c(O)c(N=NC(=S)Nc3ccccc3F)c3ccccc32)c1,7.3µM*,-7,?,-1%,7.3µM*,0%
C[C@H]1CN(S(=O)C(C)(C)C)[C@H](CCO)/C1=C\CCO (stereo not given in full),26%,-4,5%,2%,9%,8%
COc1ccc(C)cc1S(=O)(=O)N(CC(=O)Nc1cccc([N+](=O)[O-])c1)c1ccccc1,15µM*,-5,4%,-5%,21µM*,-9%
COc1ccc(OC)c(S(=O)(=O)N2CCN3CCCC3C2)c1 (stereo not given),-11%,-6,0%,1%,-3%,2%
